Reference: PubChem BioAssay (NCATS)
Several values for one entry are separate records, joined by “and”; a condition that tells them apart may be missing. Identical values can stand only once.

Key:
[1] = qHTS profiling of the MIPE4 collection as inhibitors of Plasmodium falciparum (3D7) proliferation (AID 743344);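 also: scaled between DMSO vehicle wells and 0.29 µM artemisinin as full inhibition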; conditions: P. falciparum 3D7 in erythrocytes, SYBR Green DNA fluorescence, 72 h; at 28.5 µM unless noted
Method in brief: (§1)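 Erythrocytes infected with P. falciparum (0.3% parasitemia, 2.5% hematocrit) incubated with compounds 72 h at 37 C, 5% CO2. Lysis with saponin/Triton buffer containing SYBR Green I, overnight at room temperature in the dark; DNA fluorescence (485/535 nm) normalised to 0.29 uM artemisinin and DMSO.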

[2] = qHTS profiling of the MIPE4 collection as inhibitors of Plasmodium falciparum (DD2) proliferation (AID 743345); conditions: P. falciparum Dd2 in erythrocytes, SYBR Green DNA, 72 h; at 28.5 µM unless noted
Method in brief: as §1

[3] = qHTS profiling of the MIPE4 collection as inhibitors of Plasmodium falciparum (DD2) proliferation (Rep 2) (AID 743346); conditions: P. falciparum Dd2 in erythrocytes, SYBR Green DNA, 72 h; at 28.5 µM unless noted
Method in brief: as §1

[4] = qHTS profiling of the MIPE4 collection as inhibitors of Plasmodium falciparum (HB3) proliferation (AID 743347);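 also: plate controls were DMSO vehicle wells for no effect and artemisinin wells for full effect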; conditions: P. falciparum HB3 in erythrocytes, SYBR Green DNA, 72 h; at 28.5 µM unless noted
Method in brief: as §1

[5] = High-throughput drug toxicity screening in the BPDCN cell line Gen2.2 (AID 1224824); conditions: Gen2.2 BPDCN cells; at 45.8 µM (top of the series) unless noted;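 also: cells exposed to compounds for 48 h before reading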
Method in brief: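 Seed 500 exponentially growing Gen2.2 cells/well; add compounds by pin tool; incubate 48 h, 37 °C, 5% CO2; add CellTiter-Glo, 15 min RT; read luminescence. % activity vs DMSO (100%) and bortezomib (0%).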

[6] = High-throughput drug toxicity screening in the BPDCN cell line Cal-1 (AID 1224825); conditions: Cal-1 BPDCN cell viability, qHTS; at 45.8 µM (top of the series) unless noted
Method in brief: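 500 Cal-1 cells/well, RPMI + glutamine + 10% FBS (phenol red-free); cpd added by pin tool; 48 h, 37C, 5% CO2; CTG 15 min RT, lumi read. Normalised: DMSO 100%, bortezomib 9.2 uM 0%.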

SMILES	parasite growth, % of DMSO control [1]	parasite growth remaining, % of DMSO control (lower = more inhibition) [2]	parasite growth, % of control (lower = inhibition) [3]	growth, % of control [4]	cell viability, % of control (lower = more cytotoxic) [5]	viability (% of control) [6]
CC(C)OC(=O)CCCC=CC[C@@H]1[C@H](C=C[C@@H](O)COc2cccc(C(F)(F)F)c2)[C@H](O)C[C@@H]1O	23.8%	76.3%	33.1%	15.8%	286%	63.7%
CCn1c(C(=O)N(C2CC2)C2CC2)cc2c3c(ncn3C)c(Nc3cc(C)n(C)n3)nc21	9.81%	12.4%	23.5%	11.5%	144%	90.8%
COc1ccc(Cc2nccc3cc(OC)c(OC)cc23)cc1OC	5.44%	11.3%	18.7%	2.71%	47.4%	96.9%
Cc1ccccc1C(C(=O)NC1CCCCC1)N(C(=O)Cn1ccnc1C)c1cccc(F)c1 (stereo unspecified)	103%	36.3%	25.9%	271%	125%	107%
NS(=O)(=O)c1cccc2c1C(=O)c1cccc(O)c1C2=O	4.48%	6.12%	4.4%	2.61%	5.1%	3.92%
O=C1NC(=O)C(=Cc2ccc3nccnc3c2)S1	56.7% [at 9.64 µM]	92.6% [at 9.64 µM]	114% [at 9.64 µM]	88.4% [at 9.64 µM]	31% [at 23.2 µM]	44.1% [at 23.2 µM]
CC(=O)Oc1cc2c(s1)CCN(C(C(=O)C1CC1)c1ccccc1F)C2 (stereo unspecified)	56.7%	95.5%	–	57.5%	15.7%	18.3%
COc1ccc(C2Sc3ccccc3N(CCN(C)C)C(=O)C2OC(C)=O)cc1 (stereo unspecified)	68.8% and 96.6%	81% and 97.9%	33.4% and 89.9%	60.2% and 101%	150%	90%
CC(C)(C)Cn1c(N)nc2ccc(-c3[nH]c(C(C)(C)C)nc3-c3ccc(F)cc3)nc21	11%	9.48%	16%	4.94%	207%	59.3%
O=c1c(-c2ccc(O)cc2)coc2cc(OC3O[C@H](CO)[C@H](O)[C@H](O)[C@H]3O)cc(O)c12 (stereo partly specified)	57%	88.8%	65.7%	54%	74.8%	37.3%
O=c1cc(-c2ccccc2)oc2cc(O)cc(O)c12	48.1%	89.3%	49.8%	43.5%	45.9%	52.1%
Cc1ccc([C@@H]2O[C@H](CO)[C@@H](O)[C@H](O)[C@@H]2O)cc1Cc1ccc(-c2ccc(F)cc2)s1	134%	118%	75.3%	310%	126%	48.1%
CC(C)C(=O)Oc1ccc(CO)cc1[C@H](CCN(C(C)C)C(C)C)c1ccccc1	37.9%	40.7%	20.1%	45.5%	126%	102%
O=C1NC(=O)C(=Cc2ccc(-c3ccc(F)cc3)o2)S1	75.2%	93.7%	91.6%	75.6%	57.7%	95.6%
COc1ccc2c(Oc3ccc(NC(=O)c4c(C)n(CC(C)(C)O)n(-c5ccccc5)c4=O)cc3F)ccnc2c1	18.3%	60.9%	48.9%	13.8%	16.8%	13.4%
Clc1ccc(C(c2ccc(Cl)cc2)n2cc[n+](CC(OCc3ccc(Cl)cc3Cl)c3ccc(Cl)cc3Cl)c2)cc1 (stereo unspecified)	6.19%	5.85%	17.2%	7.48%	1.6%	3.49%
CCCCCN(C)CCC(O)(P(=O)(O)O)P(=O)(O)O	92.2%	92.9%	–	90.7%	125%	102%
N[C@H](CSC(c1ccccc1)(c1ccccc1)c1ccccc1)C(=O)O	10.7%	86.8%	16.2%	4.68%	68.6%	12%
